Experimental data published in PubChem BioAssay.

molecular target: PEG-3 (UniProt Q6IN02); test: Peg3 promoter luciferase inhibitors, potency, dose response, cell-based, HeLa, CREF/GAPDH counter-screen panel (AID 624167); conditions: CREF/GAPDH counter-screens; HeLa PEG-Prom luciferase reporter, overnight, run 1, dose range 1, at 100 µM (top of the series) unless noted
Sequence (Q6IN02 whole entry, looked up): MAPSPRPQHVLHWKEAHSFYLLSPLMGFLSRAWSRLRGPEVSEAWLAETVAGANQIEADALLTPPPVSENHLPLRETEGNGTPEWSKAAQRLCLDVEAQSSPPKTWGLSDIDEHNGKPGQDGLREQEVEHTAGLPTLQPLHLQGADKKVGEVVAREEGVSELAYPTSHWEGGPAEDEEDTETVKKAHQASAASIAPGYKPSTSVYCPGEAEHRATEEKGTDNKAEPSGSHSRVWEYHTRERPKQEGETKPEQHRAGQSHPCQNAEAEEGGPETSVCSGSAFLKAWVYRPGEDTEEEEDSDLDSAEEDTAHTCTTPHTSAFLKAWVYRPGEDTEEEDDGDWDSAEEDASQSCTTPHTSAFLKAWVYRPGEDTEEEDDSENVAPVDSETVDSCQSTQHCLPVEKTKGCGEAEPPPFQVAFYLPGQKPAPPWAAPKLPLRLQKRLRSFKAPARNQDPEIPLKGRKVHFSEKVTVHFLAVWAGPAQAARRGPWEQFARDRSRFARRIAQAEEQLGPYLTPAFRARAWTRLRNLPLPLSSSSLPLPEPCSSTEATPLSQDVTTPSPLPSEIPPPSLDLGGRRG

Compound | inhibition [%]
CCOC(=O)c1ccc(NC(=O)C2CCCN(S(=O)(=O)c3ccc(F)cc3)C2)cc1 (stereo not given) | 97.3
N#C/C(=C\c1cccc([N+](=O)[O-])c1)C(=O)NCc1ccc(Cl)cc1 | 99.3
CCn1cc(C(=O)NCCC(C)C)c(=O)c2cc(F)c(N3CCN(C(=O)c4ccco4)CC3)cc21 | 32.2
CCCc1ccc(C(=O)O/N=C(\N)c2ccccn2)cc1 | 99.7
Cc1cc(C)c2sc(N(CCCN(C)C)C(=O)c3ccc(S(=O)(=O)N(C)Cc4ccccc4)cc3)nc2c1 | 98.7
COc1ccc(C2c3ccc4ccccc4c3Oc3ncn(CCCO)c(=N)c32)cc1 (stereo not given) | 102
CCCCCCCNC(=O)C1(CC2CC(c3ccccc3)=NO2)CCNCC1 (stereo not given) | 97.9
CCCCNc1nc(=S)n(-c2ccccc2)c(C)c1C(C)=O | 98
Cc1ccc(C2(CCNCc3ccc(N(C)C)cc3)CCOC(C(C)C)C2)cc1 (stereo not given) | 99.6
COc1cc(C(=O)/C=C/c2cccnc2)c([N+](=O)[O-])cc1OC | 102
CCCc1nc2oc3c(NCCCN(C)C)ncnc3c2c2c1CCCC2 | 102
Cc1cc(/C=c2/sc3nc4ccccc4n3c2=O)c(C)n1-c1ccccn1 | 84.1
CN(C)CCc1cc2c(c3c1ccc1ccccc13)OCO2 | 98.3
OC[C@@H]1[C@@H](c2ccc(Cl)cc2)C(c2cccc(Cl)c2)=NN1c1ccccc1 | 102
CCN(CC)CCSc1nnc2c3cc(C)ccc3n(Cc3ccccc3)c2n1 | 102
O=S(=O)(CC(CN1CCCCC1)N1CCCCC1)c1ccccc1 (stereo not given) | 102
COc1cccc(/C=C2/Sc3ccc(C(=O)NCCCN4CCCC4)cc3NC2=O)c1 | 102
Cc1nc(N2CCN(S(=O)(=O)c3ccccc3C#N)CC2)c2c(-c3ccccc3)csc2n1 | -7.38
CCCCN(C)C(=O)c1ccc(Nc2nc(C(N)CCc3ccccc3)cs2)nc1 (stereo not given) | 98.6
COc1cccc(C(=O)c2sc(NC(C)C)nc2N)c1 | 93.5

Compound | inhibition [%]
CCc1nc(Sc2nnnn2-c2ccccc2)c2c3c(sc2n1)CCCC3 | 68.7
CC(NNC(=S)N1CCN(c2ccccn2)CC1)c1nccc2ccccc12 (stereo not given) | 98.7
COc1ccc(/C=C/C(=O)c2ccc3c4c(cccc24)CC3)cc1OC | 101
Cc1cc(C)c2c(N)c3ccccc3nc2n1 | 102
O=C(CN1CCN(Cc2ccccc2Cl)CC1)N=Nc1c(O)[nH]c2ccccc12 | 94.2
Oc1cccc(C(Nc2nccs2)c2ccc3cccnc3c2O)c1 (stereo not given) | 97.4
CC(=O)Nc1ccc(Nc2nc(C)c([N+](=O)[O-])c(Nc3ccccc3)n2)cc1 | 99.5
CC(=O)N1CCN(c2cc(-c3ccccc3)nc3cc(-c4cccc(Cl)c4)nn23)CC1 | 101
O=C1OCCC1Sc1nnc(-c2ccc(Cl)cc2Cl)o1 (stereo not given) | 92.6
O=C(Nc1ccc2oc(-c3ccncc3)nc2c1)c1ccc([N+](=O)[O-])o1 | 99
O=C(CN1CCCC1)Nc1ccc(-c2nc3cc(NC(=O)CN4CCCC4)ccc3o2)cc1 | 98.9
Cn1nnnc1Sc1ncnc2scc(-c3ccsc3)c12 | 102
Cc1c(CCOC(=O)C23CC4CC(CC(C)(C4)C2)C3)sc[n+]1CC(=O)c1ccccc1 | 99.3
CN(Cc1ccccc1)C(=O)c1ccc(Nc2nc(C(N)Cc3ccccc3)cs2)nc1 (stereo not given) | 102
COc1ccc(-c2cc(C(=O)N3CCN(c4ccccc4F)CC3)c3ccccc3n2)c(OC)c1 | 27.3
CC(NS(=O)(=O)OCC(Cl)(Cl)Cl)c1ccc(C(C)(C)C)cc1 (stereo not given) | 101
COc1ccc(NS(=O)(=O)c2ccc3ccccc3c2)c2ncccc12 | 57.9
CCN1CCN(CCNC(=O)c2ccc(/C=C3\Sc4ccccc4N(Cc4ccccc4F)C3=O)cc2)CC1 | 102
O=C(CCN1C(=O)/C(=C/c2ccc(F)cc2)SC1=S)N[C@@H](CO)Cc1ccccc1 | 36.9
CCN(Cc1ccccc1)S(=O)(=O)c1ccc(C(=O)N(CCCN(C)C)c2nc3cc4c(cc3s2)OCCO4)cc1 | 99.4

molecular target: PEG-3 (UniProt Q6IN02); test: as above; conditions: CREF/GAPDH counter-screens; HeLa PEG-Prom luciferase reporter, overnight, run 2, dose range 1, at 100 µM (top of the series) unless noted

Compound | inhibition
CCOC(=O)c1ccc(NC(=O)C2CCCN(S(=O)(=O)c3ccc(F)cc3)C2)cc1 (stereo not given) | 100%
N#C/C(=C\c1cccc([N+](=O)[O-])c1)C(=O)NCc1ccc(Cl)cc1 | 101%
CCn1cc(C(=O)NCCC(C)C)c(=O)c2cc(F)c(N3CCN(C(=O)c4ccco4)CC3)cc21 | 101% [run 2, dose range 1, at 50 µM]
CCCc1ccc(C(=O)O/N=C(\N)c2ccccn2)cc1 | 102%
Cc1cc(C)c2sc(N(CCCN(C)C)C(=O)c3ccc(S(=O)(=O)N(C)Cc4ccccc4)cc3)nc2c1 | 101%
COc1ccc(C2c3ccc4ccccc4c3Oc3ncn(CCCO)c(=N)c32)cc1 (stereo not given) | 101%
CCCCCCCNC(=O)C1(CC2CC(c3ccccc3)=NO2)CCNCC1 (stereo not given) | 98.7%
CCCCNc1nc(=S)n(-c2ccccc2)c(C)c1C(C)=O | 98.8%
Cc1ccc(C2(CCNCc3ccc(N(C)C)cc3)CCOC(C(C)C)C2)cc1 (stereo not given) | 101%
COc1cc(C(=O)/C=C/c2cccnc2)c([N+](=O)[O-])cc1OC | 99.8%
CCCc1nc2oc3c(NCCCN(C)C)ncnc3c2c2c1CCCC2 | 101%
Cc1cc(/C=c2/sc3nc4ccccc4n3c2=O)c(C)n1-c1ccccn1 | 84.5%
CN(C)CCc1cc2c(c3c1ccc1ccccc13)OCO2 | 99.1%
OC[C@@H]1[C@@H](c2ccc(Cl)cc2)C(c2cccc(Cl)c2)=NN1c1ccccc1 | 101%
CCN(CC)CCSc1nnc2c3cc(C)ccc3n(Cc3ccccc3)c2n1 | 99.8%
O=S(=O)(CC(CN1CCCCC1)N1CCCCC1)c1ccccc1 (stereo not given) | 102%
COc1cccc(/C=C2/Sc3ccc(C(=O)NCCCN4CCCC4)cc3NC2=O)c1 | 99%
Cc1nc(N2CCN(S(=O)(=O)c3ccccc3C#N)CC2)c2c(-c3ccccc3)csc2n1 | 5.99%
CCCCN(C)C(=O)c1ccc(Nc2nc(C(N)CCc3ccccc3)cs2)nc1 (stereo not given) | 94.6%
COc1cccc(C(=O)c2sc(NC(C)C)nc2N)c1 | 95.7%

Compound | inhibition
CCc1nc(Sc2nnnn2-c2ccccc2)c2c3c(sc2n1)CCCC3 | 91.8%
CC(NNC(=S)N1CCN(c2ccccn2)CC1)c1nccc2ccccc12 (stereo not given) | 99.9%
COc1ccc(/C=C/C(=O)c2ccc3c4c(cccc24)CC3)cc1OC | 102%
Cc1cc(C)c2c(N)c3ccccc3nc2n1 | 101%
O=C(CN1CCN(Cc2ccccc2Cl)CC1)N=Nc1c(O)[nH]c2ccccc12 | 90.4%
Oc1cccc(C(Nc2nccs2)c2ccc3cccnc3c2O)c1 (stereo not given) | 98.7%
CC(=O)Nc1ccc(Nc2nc(C)c([N+](=O)[O-])c(Nc3ccccc3)n2)cc1 | 93.4%
CC(=O)N1CCN(c2cc(-c3ccccc3)nc3cc(-c4cccc(Cl)c4)nn23)CC1 | 95.5%
O=C1OCCC1Sc1nnc(-c2ccc(Cl)cc2Cl)o1 (stereo not given) | 94.1%
O=C(Nc1ccc2oc(-c3ccncc3)nc2c1)c1ccc([N+](=O)[O-])o1 | 101%
O=C(CN1CCCC1)Nc1ccc(-c2nc3cc(NC(=O)CN4CCCC4)ccc3o2)cc1 | 102%
Cn1nnnc1Sc1ncnc2scc(-c3ccsc3)c12 | 102%
Cc1c(CCOC(=O)C23CC4CC(CC(C)(C4)C2)C3)sc[n+]1CC(=O)c1ccccc1 | 97.8%
CN(Cc1ccccc1)C(=O)c1ccc(Nc2nc(C(N)Cc3ccccc3)cs2)nc1 (stereo not given) | 101%
COc1ccc(-c2cc(C(=O)N3CCN(c4ccccc4F)CC3)c3ccccc3n2)c(OC)c1 | 47.4%
CC(NS(=O)(=O)OCC(Cl)(Cl)Cl)c1ccc(C(C)(C)C)cc1 (stereo not given) | 97.9%
COc1ccc(NS(=O)(=O)c2ccc3ccccc3c2)c2ncccc12 | 73.1%
CCN1CCN(CCNC(=O)c2ccc(/C=C3\Sc4ccccc4N(Cc4ccccc4F)C3=O)cc2)CC1 | 101%
O=C(CCN1C(=O)/C(=C/c2ccc(F)cc2)SC1=S)N[C@@H](CO)Cc1ccccc1 | 72%
CCN(Cc1ccccc1)S(=O)(=O)c1ccc(C(=O)N(CCCN(C)C)c2nc3cc4c(cc3s2)OCCO4)cc1 | 101%
